Potency and activation data for 14 molecules are collected here from PubChem BioAssay (Tox21).

A short description of experiment [1]: qHTS assay to identify small molecule antagonists of the glucocorticoid receptor (GR) signaling pathway - cell viability counter screen (AID 720693). Also: nearly all actives have a fitted effect of over 55% in size. Also: potency is read from the fitted curve at half-maximal effect. For orientation: In qHTS, concentration-response curves come from the screen itself.
Experiment [2] in a line: qHTS assay for identifying genotoxic compounds that show differential cytotoxicity against isogenic chicken DT40 cell lines with known DNA damage response pathways - wild type cell line (AID 743012). Also: nearly all actives have a fitted effect of over 60% in size. Also: potency is read from the fitted curve at half-maximal effect. Summed up:
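Quantitative HTS on parental DT40 cells: 40 h compound treatment at 37 C/5% CO2, with viability then determined by CellTiter-Glo luminescence. Values serve as the DNA repair-proficient reference for differential cytotoxicity.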

The nature of experiment [3]: qHTS assay for identifying genotoxic compounds that show differential cytotoxicity against isogenic chicken DT40 cell lines with known DNA damage response pathways - Rad54/Ku70 mutant cell line (AID 743015). Also: nearly all actives have a fitted effect of over 60% in size. Also: potency is read from the fitted curve at half-maximal effect.
Experiment [4] is described as follows: qHTS assay to identify small molecule antagonists of the androgen receptor (AR) signaling pathway - cell viability counter screen (AID 743033; also: nearly all actives have a fitted effect of over 45% in size; also: potency is read from the fitted curve at half-maximal effect).
In experiment [5] the target is Androgen receptor (Homo sapiens) (UniProt P10275). Description: qHTS assay to identify small molecule antagonists of the androgen receptor (AR) signaling pathway (AID 743035; active = well fitted inhibition curve with a large enough effect in the signal ratio in the repeat runs, not every such curve was filed as active; inconclusive = weak or mixed curves, or effect the other way; inactive = no such curve, though single readings can be large or run the other way; the % refers to the signal ratio; also: potency is read from the fitted curve at half-maximal effect). Summed up:
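Cell line: GeneBLAzer AR-UAS-bla GripTite (HEK293). Stimulus: R1881 added after compound. Exposure: 16 h, 37C, 5% CO2. Readout: LiveBLAzer B/G FRET fluorescence after 2 h at room temperature.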

For experiment [6] the target is unchanged. Description: qHTS assay to identify small molecule agonists of the androgen receptor (AR) signaling pathway using the MDA cell line (AID 743040; also: nearly all actives have a fitted effect of over 20% in size). Summed up:
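Human breast carcinoma MDA-kb2 reporter cells (MMTV-luc, AR/GR elements) were treated for 16 h at 37C in 0% CO2 following a 5 h settling period. Signal was quantified by ONE-Glo luminescence.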

Experiment [7] in a line: qHTS assay to identify small molecule antagonists of the androgen receptor (AR) signaling pathway using the MDA cell line - cell viability counter screen (AID 743041; also: nearly all actives have a fitted effect of over 45% in size; also: potency is read from the fitted curve at half-maximal effect). Summed up: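 Same-well cytotoxicity was assessed by CellTiter-Fluor in MDA-kb2 AR-luc cells after 16 h of compound treatment under R1881 agonism.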
The target in experiment [8] is Androgen receptor (Homo sapiens) (UniProt P10275). Nature of the experiment: qHTS assay to identify small molecule antagonists of the androgen receptor (AR) signaling pathway using the MDA cell line (AID 743042; also: nearly all actives have a fitted effect of over 55% in size; also: potency is read from the fitted curve at half-maximal effect). Summed up: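 MDA-kb2 breast carcinoma cells carrying MMTV-luciferase (AR/GR responsive) were co-treated with compounds and the agonist R1881 for 16 h at 37C. Inhibition read as ONE-Glo luminescence; CellTiter-Fluor fluorescence measured in parallel for cytotoxicity.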

Experiment [9] can be described thus: qHTS assay to identify small molecule antagonists of the thyroid receptor (TR) signaling pathway - cell viability counter screen (AID 743064). Also: nearly all actives have a fitted effect of over 50% in size. Also: potency is read from the fitted curve at half-maximal effect. Summed up: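 In rat pituitary GH3.TRE-Luc reporter cells co-exposed to compound and 1 nM T3 for 23.5 h, cytotoxicity was assessed with CellTiter-Fluor in the same wells, read by fluorescence.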
In experiment [10] the test system is thyroid hormone receptor (rat, GH3 cells). Description: qHTS assay to identify small molecule agonists of the thyroid receptor (TR) signaling pathway (AID 743066; calls by dose curve; also: potency is read from the fitted curve at half-maximal effect).
Experiment [11] concerns the target Estrogen receptor (Homo sapiens) (UniProt P03372). Nature of the experiment: qHTS assay to identify small molecule antagonists of the estrogen receptor alpha (ER-alpha) signaling pathway (AID 743069; active = well fitted curve in the direction sought with a large enough effect in the signal ratio in the repeat runs, not every such curve was filed as active; inconclusive = weak or mixed curves, or effect the other way; inactive = no such curve, though single readings can be large or run the other way; the % refers to the signal ratio; also: potency is read from the fitted curve at half-maximal effect). Summed up:
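Reporter cells (ER-alpha-bla, HEK293 background) are conditioned overnight in stripped-serum medium (2% charcoal-stripped FBS). Compound and 17beta-estradiol exposure runs 18 hr at 37C, 5% CO2.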

Experiment [12] is described as follows: qHTS assay to identify small molecule antagonists of the estrogen receptor alpha (ER-alpha) signaling pathway - cell viability counter screen (AID 743074; calls by dose curve;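 also: HEK293 cells carrying ER-alpha-UAS-bla reporter stimulated with 17beta-estradiol; nearly all actives have a fitted effect of over 45% in size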; also: potency is read from the fitted curve at half-maximal effect).
For experiment [13], the target named is Estrogen receptor (Homo sapiens) (UniProt P03372). Nature of the experiment: qHTS assay to identify small molecule agonists of the estrogen receptor alpha (ER-alpha) signaling pathway (AID 743075; calls by dose curve;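 also: HEK293 GripTite cells with ER-alpha and UAS-driven beta-lactamase reporter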; also: potency is read from the fitted curve at half-maximal effect). To be noted: HEK293 ER-alpha-UAS-bla, beta-lactamase FRET ratio, 18 h; activation: at 70.1 µM (top of the series).
Experiment [14] shares this target. Description: qHTS assay to identify small molecule agonists of the estrogen receptor alpha (ER-alpha) signaling pathway using the BG1 cell line (AID 743079). Also: nearly all actives have a fitted effect of over 20% in size. Also: potency is read from the fitted curve at half-maximal effect. To be noted: BG1Luc4E2 cells, ERE-luciferase agonist, 22 h.
Experiment [15] is described as follows: qHTS assay to identify small molecule antagonists of the estrogen receptor alpha (ER-alpha) signaling pathway using the BG1 cell line - cell viability counter screen (AID 743081).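 Also: compound given together with 17beta-estradiol as the ER stimulus; nearly all actives have a fitted effect of over 45% in size.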 Also: potency is read from the fitted curve at half-maximal effect.
For a further experiment, the target named is Aromatase (Homo sapiens) (UniProt P11511). Description: qHTS assay to identify aromatase inhibitors (AID 743083). Also: nearly all actives have a fitted effect of over 55% in size. Also: potency is read from the fitted curve at half-maximal effect.
The nature of experiment [16]: qHTS assay for identifying genotoxic compounds that show differential cytotoxicity against isogenic chicken DT40 cell lines with known DNA damage response pathways - Rev3 mutant cell line (AID 743014). Also: nearly all actives have a fitted effect of over 55% in size. Also: potency is read from the fitted curve at half-maximal effect.
Experiment [17] can be described thus: qHTS assay to identify small molecule antagonists of the thyroid receptor (TR) signaling pathway (AID 743065). Also: nearly all actives have a fitted effect of over 55% in size. Also: potency is read from the fitted curve at half-maximal effect. Summed up: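 GH3.TRE-Luc rat pituitary cells (two TREs driving luciferase) were dosed with compound, then stimulated with 1 nM T3 (final) for 23.5 h at 37 C. ONE-Glo luminescence was the read-out, with CellTiter-Fluor fluorescence as the cytotoxicity counter-screen.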

Experiment [18] can be described thus: qHTS assay to identify small molecule antagonists of the estrogen receptor alpha (ER-alpha) signaling pathway using the BG1 cell line (AID 743080; calls by dose curve;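 also: BG1 cells stimulated with 17beta-estradiol alongside compound; nearly all actives have a fitted effect of over 25% in size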; also: potency is read from the fitted curve at half-maximal effect). Summed up:
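Endogenous full-length ER-alpha in BG1-Luc-4E2 cells drives a stably integrated 4×ERE luciferase gene; compounds were tested against 17beta-estradiol over 21.5 h, with luminescence and multiplexed viability fluorescence recorded.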

Experiment [19] addresses Androgen receptor (Homo sapiens) (UniProt P10275). Description: qHTS assay to identify small molecule agonists of the androgen receptor (AR) signaling pathway (AID 743036; active = well fitted activation curve with a large enough effect in the signal ratio in the repeat runs, with a control signal flat, not every such curve was filed as active; inconclusive = weak or mixed curves, or effect the other way; inactive = no such curve, though single readings can be large or run the other way; the % refers to the signal ratio). Summed up:
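Cell-based FRET reporter assay: HEK293 line with a UAS-beta-lactamase construct, compounds added in DMSO, 16 h exposure at 37C, then 2 h substrate step at room temperature and fluorescence intensity read.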

Values joined by “and” are separate entries in the source; they are usually repeats but may differ in a detail not shown here. Equal values may be shown once. A number with no mark means an inactive call. Active and inactive are the calls of the source. Unless noted, calls follow the shape of the dose curve; as a rule, active = well fitted curve in the direction sought with a large enough effect in the repeat runs; inconclusive = weak or mixed curves; inactive = no such curve, though single readings can be large; an effect the other way counts as inactive or inconclusive.
% is scaled to controls: 0 for no effect and ±100 for the full control effect.

Aromatase (Homo sapiens), sequence (P11511 whole entry, looked up): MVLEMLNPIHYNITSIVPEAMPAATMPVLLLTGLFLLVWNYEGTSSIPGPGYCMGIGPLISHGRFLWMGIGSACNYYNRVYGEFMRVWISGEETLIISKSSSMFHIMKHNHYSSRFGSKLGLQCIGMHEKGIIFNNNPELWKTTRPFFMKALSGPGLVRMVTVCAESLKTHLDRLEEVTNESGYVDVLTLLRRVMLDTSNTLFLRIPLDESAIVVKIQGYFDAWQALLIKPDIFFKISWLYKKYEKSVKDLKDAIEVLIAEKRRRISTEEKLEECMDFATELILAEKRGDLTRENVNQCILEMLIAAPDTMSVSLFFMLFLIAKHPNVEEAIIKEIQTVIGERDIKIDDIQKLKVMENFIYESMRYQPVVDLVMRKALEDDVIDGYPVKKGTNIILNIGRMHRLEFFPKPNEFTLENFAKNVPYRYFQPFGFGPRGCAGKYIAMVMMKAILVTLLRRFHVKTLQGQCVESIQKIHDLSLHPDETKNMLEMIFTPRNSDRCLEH
Androgen receptor (Homo sapiens), sequence (P10275 whole entry, looked up): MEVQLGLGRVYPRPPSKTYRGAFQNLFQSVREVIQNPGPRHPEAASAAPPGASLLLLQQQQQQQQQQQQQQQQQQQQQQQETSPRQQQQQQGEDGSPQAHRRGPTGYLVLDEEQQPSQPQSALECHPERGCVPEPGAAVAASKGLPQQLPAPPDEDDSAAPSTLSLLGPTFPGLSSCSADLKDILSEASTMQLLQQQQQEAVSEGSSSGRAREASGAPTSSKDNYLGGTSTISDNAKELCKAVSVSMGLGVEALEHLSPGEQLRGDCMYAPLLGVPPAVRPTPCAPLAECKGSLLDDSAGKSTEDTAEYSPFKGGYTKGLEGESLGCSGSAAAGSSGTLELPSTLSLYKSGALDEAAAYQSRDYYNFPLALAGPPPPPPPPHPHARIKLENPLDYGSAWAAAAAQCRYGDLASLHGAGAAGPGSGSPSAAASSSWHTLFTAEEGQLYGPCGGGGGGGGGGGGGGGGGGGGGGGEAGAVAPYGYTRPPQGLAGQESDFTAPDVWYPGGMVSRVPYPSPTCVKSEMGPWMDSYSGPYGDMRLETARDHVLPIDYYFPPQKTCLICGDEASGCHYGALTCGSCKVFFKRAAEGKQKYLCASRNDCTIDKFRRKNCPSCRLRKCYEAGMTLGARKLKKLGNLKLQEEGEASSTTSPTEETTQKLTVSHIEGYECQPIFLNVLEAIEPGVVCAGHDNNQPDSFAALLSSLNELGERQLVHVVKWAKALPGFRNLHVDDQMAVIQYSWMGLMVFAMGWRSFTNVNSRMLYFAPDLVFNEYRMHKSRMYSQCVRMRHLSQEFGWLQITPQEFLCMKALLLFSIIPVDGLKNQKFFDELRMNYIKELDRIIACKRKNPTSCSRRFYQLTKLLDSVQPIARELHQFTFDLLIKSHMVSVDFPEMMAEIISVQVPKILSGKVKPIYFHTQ
Estrogen receptor (Homo sapiens), sequence (P03372 whole entry, looked up): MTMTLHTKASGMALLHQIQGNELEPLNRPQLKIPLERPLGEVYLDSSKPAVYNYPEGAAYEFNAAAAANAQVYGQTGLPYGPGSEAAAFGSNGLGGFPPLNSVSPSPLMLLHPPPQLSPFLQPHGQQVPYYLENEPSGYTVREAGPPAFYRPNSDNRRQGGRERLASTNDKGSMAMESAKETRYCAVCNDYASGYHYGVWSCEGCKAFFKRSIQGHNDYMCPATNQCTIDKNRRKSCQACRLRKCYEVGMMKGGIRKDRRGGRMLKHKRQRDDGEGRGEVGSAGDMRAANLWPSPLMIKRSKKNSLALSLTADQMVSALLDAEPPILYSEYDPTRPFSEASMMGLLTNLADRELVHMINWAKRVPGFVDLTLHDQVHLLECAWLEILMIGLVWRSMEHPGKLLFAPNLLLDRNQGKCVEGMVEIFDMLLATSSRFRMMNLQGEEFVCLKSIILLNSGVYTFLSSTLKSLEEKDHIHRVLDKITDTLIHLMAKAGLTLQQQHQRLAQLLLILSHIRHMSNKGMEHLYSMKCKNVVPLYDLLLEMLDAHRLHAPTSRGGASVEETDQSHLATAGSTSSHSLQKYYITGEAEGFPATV

Regarding `N#CSc1ccc(N)c([N+](=O)[O-])c1`, the Potency in experiment [1] was 55.3 µM (active); in [2], 12.3 µM (active); in experiment [3], 9.75 µM (active); in [4], 24.7 µM (active); in [5], 43.9 µM (active); in experiment [7], 61.5 µM (active). The Potency in experiment [8] is 61.5 µM (active); in experiment [9], 54.8 µM (active); in experiment [11] it was 27.7 µM [inconclusive] (active); in experiment [15] it was 54.8 µM (active); in the experiment with Aromatase (Homo sapiens), 27.5 µM (active). The Potency result in experiment [6], in experiment [10], in [12] and in [13] was “inactive” throughout. The activation in experiment [14] (at 95 µM (top of the series)) is -0.741%.
As to `COCCCC/C(=N\OCCN)c1ccc(C(F)(F)F)cc1`, the Potency entry in experiment [1], in experiment [11], in experiment [13], in experiment [18] and in experiment [15] was “inactive” in each case. In addition, the Potency is 6.68 µM (active) in experiment [2]; 9.44 µM (active) in experiment [16]; 10.6 µM (active) in experiment [3]; 13.3 µM (active) in experiment [9]; 11.9 µM (active) in [17]; 21.1 µM (active) with Aromatase (Homo sapiens). For the same molecule, the activation in experiment [14] (at 70.3 µM (top of the series)) is -27%.
Take `CCCN(CCC)C(=O)C(CCC(=O)OCCCN1CCN(CCOC(=O)Cc2c(C)n(C(=O)c3ccc(Cl)cc3)c3ccc(OC)cc23)CC1)NC(=O)c1ccccc1` (configuration not stated): the Potency entry in experiment [1], in experiment [4], in [6], in experiment [7], in experiment [12] and in experiment [15] was “inactive” throughout. The Potency in [2] was 23.7 µM (active); in experiment [16], 26.6 µM (active); in experiment [9] it was 13.3 µM (active); in [17] it was 26.6 µM (active); in [13] it was 7.56 µM [activator] (active); in experiment [14] it was 0.211 µM (active).
Regarding `O=C(Oc1cccc2cccnc12)c1ccccc1`, the Potency result in experiment [1], in [11], in experiment [12], in [13] and in [15] was “inactive” each time. Moreover, the Potency in experiment [2] was 2.66 µM (active); in experiment [3], 6.68 µM (active); in [4] it was 7.56 µM (active); in experiment [7] it was 6.99 µM (active); in [9] it was 13.3 µM (active); in experiment [17] it was 13.3 µM (active). For the same molecule, the Potency with Aromatase (Homo sapiens) is 18.8 µM (active).
As for `O=[N+]([O-])c1cc(Cl)c(Cl)c(Cl)c1Cl`, the Potency result in [1], in experiment [2], in experiment [3], in experiment [4], in experiment [7] and in experiment [10] was “inactive” in each case. In addition, the Potency result in [12] and in experiment [15] was “inactive” in each case. Besides, the Potency in experiment [17] is 60.9 µM (active).
For the molecule `N=C1N=C(N)c2cc3ccccc3cc21`, the Potency was 21.9 µM (active) in [1]; 9.69 µM (active) in experiment [2]; 27.3 µM (active) in experiment [16]; 27.3 µM (active) in experiment [3]; 12.9 µM (active) in experiment [9]; 13.7 µM (active) in experiment [17]. The Potency in the experiment with Aromatase (Homo sapiens) is 19.9 µM (active). In [10], the Potency entry is “inactive”.
In the case of `O=C(O)c1cc(O)c2c(c1)C(=O)c1cccc(O)c1C2=O`, the Potency entry in experiment [1], in experiment [2], in [16], in [4], in experiment [7] and in experiment [9] was “inactive” each time. In addition, the Potency result (in experiment [17]; in experiment [10]; in experiment [11]; in [12]; in experiment [13]; with Aromatase (Homo sapiens)) was “inactive” throughout. In addition, in experiment [14], the Potency is 39.7 µM (active).
As for `CC(C)(C)CC(C)(C)c1ccc(O)c(Cc2ccc(Cl)cc2Cl)c1`, the Potency was 10.7 µM (active) in [1]; 26.6 µM (active) in [2]; 26.6 µM (active) in [3]; 6.68 µM (active) in experiment [9]; 6.68 µM (active) in experiment [17]; 2.11 µM (active) in experiment [10]. In addition, in experiment [12], the Potency was 23.9 µM (active). In addition, the Potency result (in experiment [5]; in [6]; in experiment [7]; in experiment [8]; in the experiment with Aromatase (Homo sapiens)) was “inactive” in each case.
`CCCCCCCCCCCCCCCC(=O)OC[C@H](O)[C@H]1OC(=O)C(O)=C1O`: the Potency entry in experiment [1], in [2], in [3], in [4], in [5] and in experiment [19] was “inactive” throughout. The Potency entry in experiment [6], in experiment [7], in experiment [8], in experiment [9], in experiment [17] and in [10] was “inactive” each time. Also, the Potency result (in [11]; in experiment [12]; in experiment [13]; in [18]; in experiment [15]; with Aromatase (Homo sapiens)) was “inactive” throughout. The activation in experiment [14] (at 70.3 µM (top of the series)) is 0.436% and 6.85%.
`CCCC/C=C/CCCCO`: the Potency entry in experiment [1], in experiment [2], in experiment [16], in [4], in experiment [7] and in experiment [9] was “inactive” throughout. Besides, the Potency entry (in experiment [17]; in experiment [10]; in experiment [11]; in [12]; in experiment [13]; in the experiment with Aromatase (Homo sapiens)) was “inactive” throughout.
With `CC[C@@]1(O)C(=O)OCc2c1cc1n(c2=O)Cc2cc3c(CN(C)C)c(O)ccc3nc2-1`, the Potency result in experiment [1], in experiment [10], in experiment [12] and in experiment [13] was “inactive” each time. The Potency was 1.33 µM (active) in experiment [2]; 1.19 µM (active) in [16]; 2.37 µM (active) in experiment [17]; 12 µM [inconclusive] (active) in experiment [11]; 7.5 µM (active) in [18]; 5.31 µM (active) in the experiment with Aromatase (Homo sapiens).
Take `O=C(NOCC1CC1)c1ccc(F)c(F)c1Nc1ccc(I)cc1Cl`: the Potency is 23.9 µM (active) in [1]; 29.8 µM (active) in experiment [2]; 29.8 µM (active) in [16]; 15 µM (active) in [9]; 13.3 µM (active) in [17]; 3.79 µM [inconclusive] (active) in [11]. In addition, the Potency result (in [6]; in [7]; in [13]; in experiment [15]; with Aromatase (Homo sapiens)) was “inactive” throughout.
On to `CCCC(C)c1ccccc1O` (configuration not stated), for which the Potency result in experiment [1], in experiment [7], in experiment [10], in experiment [11], in experiment [12] and in [13] was “inactive” throughout. For the same molecule, the Potency result in experiment [18] and in experiment [15] was “inactive” throughout. Moreover, the Potency was 48.6 µM (active) in experiment [2], 24.3 µM (active) in experiment [16] and 61.1 µM (active) in experiment [3].
Regarding `C=CC(=O)OCCn1c(=O)n(CCOC(=O)C=C)c(=O)n(CCOC(=O)C=C)c1=O`, the Potency result in [1] and in experiment [10] was “inactive” in each case. Also, the Potency was 2.73 µM (active) in [2]; 2.43 µM (active) in experiment [3]; 15.5 µM (active) in experiment [4]; 30.6 µM (active) in [7]; 5.45 µM (active) in experiment [9]; 4.86 µM (active) in experiment [17]. For the same molecule, the Potency is 54.5 µM (active) in [15] and 13.7 µM (active) with Aromatase (Homo sapiens).
